Screening data from PubChem.
A selection: hits, their analogues and other compounds. The true share with any hit is near 1.5%.
ABHD5-PLIN5 inh: ABHD5-PLIN5 interaction inhibitors, primary screen, cell lysate, split luciferase complementation, luminescence; inhibition, % at 4 µM; Split G. princeps luciferase complementation, 4 h; 0.78% of 360,000 active;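 active means inhibition above the mean inhibition across every tested compound plus 3 SD, cut at about 22% in these data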;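 further: 0% = DMSO only wells and the 100% control is not disclosed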
NOD2-RIPK2 inh: NOD2-RIPK2 binding disruptors in cells, primary screen, fluorescence, CHO cells, BLA complementation | inhibition, % at 4.98 µM | CCF4 ratio | Receptor-interacting serine/threonine-protein kinase 2 (Homo sapiens), O43353 | 0.38% of 360,000 active; in the data active means inhibition above about 21%;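 further: 0% = vehicle only and 100% = reference blocker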
TLR4 MyD88 comp: inhibitors of TLR4-MyD88 association in cells, primary screen, cell-based, HeLa CL3-4, BLA complementation, FRET ratio | HeLa CL3-4 TLR4/MyD88 BLA complementation | 0.18% of 200,000 active | Toll-like receptor 4 (Homo sapiens) + Myeloid differentiation primary response protein … | inhibition, % at 8.4 µM; in the data active means inhibition above about 25%;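 further: 0% = vehicle and 100% = reference inhibitor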
TLR9-MyD88 block: inhibitors of TLR9-MyD88 association in cells, primary screen, cell-based, CHO, BLA complementation, fluorescence | inhibition, % at 4.98 µM | 0.21% of 340,000 active | CCF4 FRET ratio;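 active means inhibition above the mean over all tested compounds plus 3 SD, cut at about 21% in these data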;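 further: 0% = DMSO only wells and 100% = clavulanate BLA inhibitor control wells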
Beta2AR agonist: beta2AR agonists driving receptor internalization, primary screen, cell-based, FAP fluorogen, flow cytometry. Beta-2 adrenergic receptor (Homo sapiens), P07550. Am2.2-beta2AR cells. response, % (no concentration beside the values). 0.43% of 340,000 active;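 active means response above a set limit, near 3 SD of response in nonfluorescent compounds, cut at about 42% in these data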
NTR1 agonist: agonists of human NTR1, primary screen, imaging, U2OS cells, beta-arrestin-GFP, high content; Neurotensin receptor type 1 (Homo sapiens), P30989; NTR1-U2OS beta-arrestin-GFP spot imaging, agonist mode; activation, % at 20 µM; 0.17% of 330,000 active;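 active means activation at or above 40% of the spot to cytoplasm intensity ratio, with at least 20 cells analyzed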;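 further: 0% = DMSO without peptide and 100% = 100 nM NTR1 peptide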
B2AR ag CP1: beta2AR agonists via receptor internalization, confirmation, cell-based, FAP fluorogen, flow cytometry, single point, cherry pick 1 | shares compounds with Beta2AR agonist | Am2.2-beta2AR cells, FAP surface receptor; active compounds read low | percent response (surface receptor), % at 10 µM | 25% of 1,100 active | AID 540358, 2011;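 active means surface receptor percent response at or below 58%, roughly 3 SD from nonfluorescent compounds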
B2AR FAP counter: flagged in Am2.2 fluorescence counterscreen for beta-2AR agonists. shares compounds with Beta2AR agonist. Am2.2 cells, FAP fluorogen flow cytometry; active compounds read low. AID 588765. 1,100 tested, under 10 active. calls only at 10 µM;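 active means percent response below a set limit in fluorescence channel 1 and below 50% in channel 8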
* marks the source's active call; other numbers are inactive results.

What do the screens show for `COc1ccc2c(c1C)CCC(C)(C#N)C2=O` (centres undefined)?
ABHD5-PLIN5 inh: -3; NOD2-RIPK2 inh: 2; TLR9-MyD88 block: -5; Beta2AR agonist: -1

Results for COC(=O)C[C@@H]1C=C[C@H](NC(=O)Nc2ccc(F)cc2)[C@@H](CO)O1 ?
ABHD5-PLIN5 inh: 0; NOD2-RIPK2 inh: 3

What do the screens show for `CCOC(=O)c1c(NC(=O)COc2ccccc2OCC)sc2c1CC(C)(C)NC2(C)C`?
ABHD5-PLIN5 inh: 5; NOD2-RIPK2 inh: 1; TLR9-MyD88 block: -1; Beta2AR agonist: 62*; NTR1 agonist: 6; B2AR ag CP1: 59; B2AR FAP counter: inactive

How did CC(=O)OCC(C)n1[nH]c2ccccc2c1=O (centres undefined) do in these assays?
ABHD5-PLIN5 inh: 13; NOD2-RIPK2 inh: -13

Results for O=c1cccc(-c2ccc3ccccc3c2)o1 ?
ABHD5-PLIN5 inh: 5; NOD2-RIPK2 inh: -6

Results for C#CCOCCOCCOCCNc1nc(N2CCN(C(=O)CCCCCCCCCCNC(=O)[C@H](CCCN=C(N)N)n3cc(C[C@@H](C)CC)nn3)CC2)nc(N2CCN(C(=O)CCCCCCCCCCNC(=O)[C@@H]([C@H](C)CC)n3cc(CCCCCN)nn3)CC2)n1 ?
NTR1 agonist: 14

Results for CCc1nc2ccc(C(=O)NCc3ccccc3OC)cn2c1N(C)Cc1ccc(OC)cc1 ?
ABHD5-PLIN5 inh: 9; NOD2-RIPK2 inh: -4

What do the screens show for `COc1ccc(CNC(=O)/C=C/[C@H]2O[C@@H](n3ccc(=O)[nH]c3=O)[C@H](O)[C@@H]2O)cc1`?
ABHD5-PLIN5 inh: 6; NOD2-RIPK2 inh: 5

How did CCCCNC(=O)c1nc(C2CCNCC2)oc1-c1cccc(C(F)(F)F)c1 do in these assays?
ABHD5-PLIN5 inh: 2; NOD2-RIPK2 inh: -2

Results for CC(C)Cn1nc(NS(=O)(=O)c2ccccc2)c2cc3ccccc3nc21 ?
ABHD5-PLIN5 inh: -10; NOD2-RIPK2 inh: -14; TLR4 MyD88 comp: 7; TLR9-MyD88 block: 2; Beta2AR agonist: 1; NTR1 agonist: -2; B2AR ag CP1: 127; B2AR FAP counter: inactive

How did Cc1cc(=O)n2c(nc3ccccc32)[nH]1 do in these assays?
ABHD5-PLIN5 inh: -1; NOD2-RIPK2 inh: -1; TLR4 MyD88 comp: -3; TLR9-MyD88 block: -14; Beta2AR agonist: 1; NTR1 agonist: -1

How did CCOC(=O)C1=C(N)n2c(s/c(=C\c3ccncc3)c2=O)=C(C(=O)OCC)C1c1ccncc1 (centres undefined) do in these assays?
ABHD5-PLIN5 inh: 1; NOD2-RIPK2 inh: -13; TLR4 MyD88 comp: -6; Beta2AR agonist: -7; NTR1 agonist: 0

What do the screens show for `COc1ccc(C(CCNC(C)c2ccccc2)c2ccc(F)cc2)cc1` (centres undefined)?
ABHD5-PLIN5 inh: 13; NOD2-RIPK2 inh: -2; TLR4 MyD88 comp: 3; TLR9-MyD88 block: -4; Beta2AR agonist: 42*; NTR1 agonist: 8; B2AR ag CP1: 99; B2AR FAP counter: inactive

How did CCC(=O)N1CCCC(C)(C(=O)Nc2ccc3oc(CC)nc3c2)C1 (centres undefined) do in these assays?
ABHD5-PLIN5 inh: -11; NOD2-RIPK2 inh: 2

How did COC(=O)c1ccc(C(=O)OC)c(-n2c(=O)c3ccccc3c3ccccc3c2=O)c1 do in these assays?
ABHD5-PLIN5 inh: -1; NOD2-RIPK2 inh: -5; TLR4 MyD88 comp: -9; TLR9-MyD88 block: -6; Beta2AR agonist: 54*; NTR1 agonist: 26; B2AR ag CP1: 105; B2AR FAP counter: inactive

Results for CC[C@H](C)Cc1cn([C@@H](CCCCN)C(=O)NCCCCCCCCCCC(=O)N2CCNCC2)nn1 ?
ABHD5-PLIN5 inh: 5; NOD2-RIPK2 inh: -3; TLR9-MyD88 block: -7; Beta2AR agonist: -9; NTR1 agonist: 0

What do the screens show for `CCOC(=O)Cn1nc(C)n(-c2ccc(C(C)(C)C)cc2)c1=O`?
ABHD5-PLIN5 inh: 4; NOD2-RIPK2 inh: 3; TLR4 MyD88 comp: 0; TLR9-MyD88 block: -4; Beta2AR agonist: 51*; NTR1 agonist: -3; B2AR ag CP1: 109; B2AR FAP counter: inactive

What do the screens show for `CC(Sc1nc(-c2ccccc2)cc(C(F)(F)F)n1)C(=O)N1CCC(C(N)=O)CC1` (centres undefined)?
ABHD5-PLIN5 inh: 9; NOD2-RIPK2 inh: 1; TLR4 MyD88 comp: -5; TLR9-MyD88 block: -8; Beta2AR agonist: -2; NTR1 agonist: 0; B2AR ag CP1: 134; B2AR FAP counter: inactive

Results for COc1ccc(-c2cc(C(F)(F)F)n3nc(C(=O)O)cc3n2)cc1OC ?
ABHD5-PLIN5 inh: 5; NOD2-RIPK2 inh: -9; TLR4 MyD88 comp: 8; TLR9-MyD88 block: -11; Beta2AR agonist: 52*; NTR1 agonist: 6; B2AR ag CP1: 99; B2AR FAP counter: inactive

Results for CC1CCN(CC(=O)Nc2ccc(S(=O)(=O)N3CCC(C)CC3)cc2)CC1 ?
ABHD5-PLIN5 inh: -1; NOD2-RIPK2 inh: -11; TLR9-MyD88 block: 7; Beta2AR agonist: -2; NTR1 agonist: 3

What do the screens show for `O=C(c1cccc(Cl)c1)N1CCC(C(=O)N2CCN(Cc3ccccc3)CC2)CC1`?
ABHD5-PLIN5 inh: -2; NOD2-RIPK2 inh: -1; TLR9-MyD88 block: -6; Beta2AR agonist: 79*; NTR1 agonist: 2; B2AR ag CP1: 25*; B2AR FAP counter: inactive

What do the screens show for `COc1ccc2oc(=O)c(C(=O)Nc3ccccc3O)cc2c1`?
ABHD5-PLIN5 inh: 1; NOD2-RIPK2 inh: -11; TLR9-MyD88 block: 5; Beta2AR agonist: 16; NTR1 agonist: 1

Results for CC(NC(=O)c1cc(COc2ccc3ncccc3c2)on1)c1ccc(F)cc1 (centres undefined) ?
ABHD5-PLIN5 inh: 0; NOD2-RIPK2 inh: 5; TLR9-MyD88 block: -5; Beta2AR agonist: 45*; NTR1 agonist: 0; B2AR ag CP1: 57*; B2AR FAP counter: inactive
